Reference: PubChem BioAssay (NCATS)
Results filed as inconclusive are left out. Values without a mark were called inactive. Activity calls are given as the source filed them. The call rests on the fitted dose curve; in most records, active means well fitted curve in the direction sought with a large enough effect; inconclusive means small, poorly fitted or top-dose-only effect, or another doubt; inactive means no such curve, though single readings can be large; an effect the other way counts as inactive or inconclusive.

Tested on: Zika virus NS2B-NS3 protease (linked construct)
Assay: Primary screen NINDS Rhodamine qHTS for Zika virus inhibitors (AID 1347160); further: on the % scale 0 is the no-effect control and ±100 the full control effect; nearly all actives have a fitted effect of over 55% in size
Conditions: purified NS2B-NS3 protease, Rhodamine110 substrate fluorescence; series mostly up to 57.1 µM; activity change, negative = inhibition: at the top concentration
In short: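 Enzyme (25 nM, linked NS2B-NS3) was preincubated 15 min with compound in 10 mM Tris-HCl pH 8.0, 0.01% Tween 20. Rhodamine110 substrate (1.5 microM) was then added and fluorescence read at start and after 15 min.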

Structure (SMILES) | activity change, negative = inhibition
O=C(NCC1CCOCC1)c1cnc(Nc2ccc(Cl)cc2Cl)nc1C(F)(F)F | 18.9%
COC1=C[C@@H]2[C@@H]3Cc4ccc(OC)c(O)c4[C@]2(CCN3C)CC1=O | 16.1%
CC(C)(C)NC[C@H](O)c1ccc(O)cc1Cl | -0.573%
CC(C)[C@]12O[C@H]1[C@@H]1O[C@]13[C@]1(O[C@H]1C[C@H]1C4=C(CC[C@@]13C)C(=O)OC4)[C@@H]2O | 13.1%
NCCc1c[nH]c2ccc(O)cc12 | 13.5% [at 112 µM]
CCN1CCN(C(=O)Cc2ccc(Nc3ncc(F)c(Nc4ccc(C(=O)Nc5ccccc5Cl)cc4)n3)cc2)CC1 | -1.02%
O=c1[nH]c2ccc(Cl)cc2c(N[C@@H]2CN3CCC2CC3)c1-c1nc2ccccc2[nH]1 | 8.75%
NCCc1c[nH]c2ccccc12 | 25.6% [at 112 µM]
O=C(Oc1ccc([N+](=O)[O-])cc1)N1CCC(C(O)(c2ccc3c(c2)OCO3)c2ccc3c(c2)OCO3)CC1 | 19%
COc1ccc(N(C(=O)Oc2c(C)cccc2C)c2ccnc(Nc3ccc(N4CCN(C)CC4)cc3)n2)c(OC)c1 | -24.3%

Target: Lysine-specific demethylase 5B (Homo sapiens) (UniProt Q9UGL1)
Assay: Optimization screen for KDM5B Histone Demethylases FDH coupled qHTS against the LOPAC library (AID 1347166); further: 0% is about no effect
Conditions: KDM5B demethylation, FDH-coupled NADH fluorescence (FDH is formaldehyde dehydrogenase); series mostly up to 57.5 µM; activity, negative = inhibition: at the top concentration
In short: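 KDM5BDeltaAP (200nM final) in 50mM HEPES pH 7.5, 0.01% Tween-20 was preincubated with compound for 10 min at room temperature. A substrate mix of 12.5uM H3K4Me3, 25uM a-ketoglutarate, ascorbate, Fe2+, NAD+ and formaldehyde dehydrogenase was then added. NADH fluorescence (340/450 nm) was read initially and after 30 min.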

Lysine-specific demethylase 5B (Homo sapiens), sequence (Q9UGL1 whole entry, looked up): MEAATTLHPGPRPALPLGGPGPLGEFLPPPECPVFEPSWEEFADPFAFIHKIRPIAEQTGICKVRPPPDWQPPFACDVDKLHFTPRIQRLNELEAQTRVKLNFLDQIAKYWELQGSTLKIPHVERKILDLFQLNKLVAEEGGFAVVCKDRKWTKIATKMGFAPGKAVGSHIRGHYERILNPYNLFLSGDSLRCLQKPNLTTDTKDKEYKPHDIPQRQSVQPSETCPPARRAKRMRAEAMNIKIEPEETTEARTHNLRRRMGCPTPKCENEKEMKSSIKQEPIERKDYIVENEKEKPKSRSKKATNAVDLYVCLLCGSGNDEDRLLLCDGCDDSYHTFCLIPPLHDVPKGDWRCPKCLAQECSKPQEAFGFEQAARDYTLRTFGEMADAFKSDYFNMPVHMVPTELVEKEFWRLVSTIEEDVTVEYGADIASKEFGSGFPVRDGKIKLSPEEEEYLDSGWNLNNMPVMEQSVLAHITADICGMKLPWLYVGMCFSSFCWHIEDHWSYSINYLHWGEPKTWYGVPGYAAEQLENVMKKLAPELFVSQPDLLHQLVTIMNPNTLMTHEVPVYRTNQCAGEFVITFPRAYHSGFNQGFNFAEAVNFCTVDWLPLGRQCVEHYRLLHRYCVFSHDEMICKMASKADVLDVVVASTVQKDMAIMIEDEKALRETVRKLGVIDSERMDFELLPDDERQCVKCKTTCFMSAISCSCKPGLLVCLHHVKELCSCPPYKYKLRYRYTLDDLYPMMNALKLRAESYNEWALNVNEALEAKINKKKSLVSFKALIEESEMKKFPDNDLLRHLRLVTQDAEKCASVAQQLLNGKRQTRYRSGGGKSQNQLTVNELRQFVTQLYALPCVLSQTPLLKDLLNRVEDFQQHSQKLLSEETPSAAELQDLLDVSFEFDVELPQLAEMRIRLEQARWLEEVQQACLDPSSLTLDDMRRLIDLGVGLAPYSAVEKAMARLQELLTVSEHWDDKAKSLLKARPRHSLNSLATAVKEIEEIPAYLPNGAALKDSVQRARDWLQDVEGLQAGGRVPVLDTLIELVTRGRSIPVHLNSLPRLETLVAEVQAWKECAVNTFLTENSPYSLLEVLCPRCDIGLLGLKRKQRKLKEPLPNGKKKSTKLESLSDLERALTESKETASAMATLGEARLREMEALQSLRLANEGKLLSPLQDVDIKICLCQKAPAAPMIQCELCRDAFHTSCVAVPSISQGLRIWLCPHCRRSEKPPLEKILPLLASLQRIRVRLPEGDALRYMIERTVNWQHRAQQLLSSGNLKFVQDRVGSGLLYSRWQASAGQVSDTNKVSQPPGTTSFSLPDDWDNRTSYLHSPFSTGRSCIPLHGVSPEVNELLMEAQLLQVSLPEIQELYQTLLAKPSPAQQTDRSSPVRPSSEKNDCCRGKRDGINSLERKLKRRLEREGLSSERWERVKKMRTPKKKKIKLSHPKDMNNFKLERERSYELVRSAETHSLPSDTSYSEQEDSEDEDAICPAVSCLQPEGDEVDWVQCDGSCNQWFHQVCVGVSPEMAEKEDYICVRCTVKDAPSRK

Structure (SMILES) | activity, negative = inhibition | outcome
NC1CC1c1ccccc1 (configuration not stated) | -5% | 
NCCc1c[nH]c2ccc(O)cc12 | -13.6% | 
O=C(O)Cc1cnc[nH]1 | -2.96% | 
Clc1cnc(Oc2ccc(Oc3ncc(Cl)cc3Cl)cc2)c(Cl)c1 | -7.93% | 
C[C@@H](N)Cc1cnc[nH]1 | -9.73% | 
NC(CP(=O)(O)O)C(=O)O (configuration not stated) | -6.53% | 
CC(Cc1ccc(O)cc1)NCC(O)c1cc(O)cc(O)c1 (configuration not stated) | -8.76% | 
C[C@@H]1O[C@H](C[N+](C)(C)C)C[C@H]1O | -9.81% | 
CN[C@@H]1C[C@@H](c2ccc(Cl)c(Cl)c2)c2ccccc21 | -10.2% | 
COc1cc(C(O)CN)ccc1O (configuration not stated) | -3.81% | 
NCCc1c[nH]c2ccccc12 | -14% | 
C[N+]1(C)C2CCC1CC(OC(=O)C(CO)c1ccccc1)C2 (configuration not stated) |  | inactive
O=C(O)[C@@H]1CCN1 | -3.84% | 
c1ccc2sc(C3(N4CCCCC4)CCCCC3)cc2c1 | -7.11% | 
C[C@]12N[C@H](Cc3ccccc31)c1ccccc12 | -4.12% | 
CCCCc1ccc(C(=O)O)nc1 | -11.1% | 
NC(=O)CN1CC(O)CC1=O (configuration not stated) | -6.36% | 
